Counter-ions that a name gives are not always drawn.
system: Saccharomyces cerevisiae BY4741 SeMeCo community; test: z-score of subpopulation abundance vs DMSO median, subpopulation auxotrophic for LU; higher = larger share of this subpopulation than in DMSO controls; details: 10 µM; 24 h; SM minimal medium; subpopulation (auxotrophy): LU
Procedure: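 Fluorescent four-plasmid SeMeCo (self-establishing metabolically cooperating S. cerevisiae BY4741 community; plasmids pH-mRuby2, pL-mWasabi, pU-eCFP, pM-TagRFP657) was grown 24 h in minimal SM medium with each Selleck FDA-approved drug at 10 µM in 384-well plates. Cells were fixed and imaged by high-content confocal microscopy. For each auxotrophic subpopulation (and the prototroph), a z-score gives the deviation from the DMSO vehicle-control population median.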

| SMILES | z-score of subpopulation abundance |
| --- | --- |
| CC(=O)Oc1ccccc1C(=O)O [Aspirin] | 0.01 |
| CS(=O)(=O)c1ccc([C@@H](O)[C@@H](CO)NC(=O)C(Cl)Cl)cc1 [Thiamphenicol] | 0.67 |
| CS(=O)(=O)c1ccc([C@@H](O)[C@@H](CF)NC(=O)C(Cl)Cl)cc1 [Florfenicol] | -0.09 |
| CCN[C@@H]1C[C@H](N)[C@@H](O[C@H]2OC(CN)=CC[C@H]2N)[C@H](O)[C@H]1O[C@H]1OC[C@](C)(O)[C@H](NC)[C@H]1O [Netilmicin Sulfate] | 0.47 |
| CC#C[C@]1(O)CC[C@H]2[C@@H]3CCC4=CC(=O)CCC4=C3[C@@H](c3ccc(N(C)C)cc3)C[C@@]21C [Mifepristone] | 0.63 |
| C=C1CCC2C(C)(CO)C(O)CCC2(C)C1CC=C1C=COC1=O (stereo not given) [Dehydroandrographolide] | 1.6 |
| COc1ccc(C[C@H](N)C(=O)N[C@H]2[C@@H](O)[C@H](n3cnc4c(N(C)C)ncnc43)O[C@@H]2CO)cc1 [Puromycin 2HCl] | -0.06 |
| CN(C)CCCN1c2ccccc2CCc2ccc(Cl)cc21 [Clomipramine HCl] | 0.32 |
| Cc1ccc(Sc2ccccc2N2CCNCC2)c(C)c1 [Vortioxetine] | -0.19 |
| C=CC[N+]1([C@H]2C[C@H]3[C@@H]4CC[C@H]5C[C@H](O)[C@@H](N6CCOCC6)C[C@]5(C)[C@H]4CC[C@]3(C)[C@H]2OC(C)=O)CCCC1 [Rocuronium Bromide] | -0.06 |
| C#C[C@]1(O)CC[C@H]2[C@@H]3CCc4cc(O)ccc4[C@H]3CC[C@@]21C [Ethinyl Estradiol] | -1.41 |
| COc1cc([C@@H]2c3cc4c(cc3[C@@H](O[C@@H]3O[C@@H]5CO[C@@H](C)O[C@H]5[C@H](O)[C@H]3O)[C@H]3COC(=O)[C@H]23)OCO4)cc(OC)c1O [Etoposide] | 0.39 |
| Clc1ccc(COC(Cn2ccnc2)c2ccc(Cl)cc2Cl)cc1 (stereo not given) [Econazole] | -0.93 |
| NCCNc1ccc(NCCN)c2c1C(=O)c1ccncc1C2=O [Pixantrone Maleate] | 2.14 |
| NCc1ccccc1CC(=O)N[C@@H]1C(=O)N2C(C(=O)O)=C(CSc3nnnn3CC(=O)O)CS[C@H]12 [Ceforanide] | 0.89 |
| NC[C@@H]1O[C@H](O[C@H]2[C@@H](O)[C@H](O[C@@H]3[C@@H](O)[C@H](N)C[C@H](N)[C@H]3O[C@H]3O[C@H](CO)[C@@H](O)[C@H](O)[C@H]3N)O[C@@H]2CO)[C@H](N)[C@@H](O)[C@@H]1O [Paromomycin Sulfate] | -0.04 |
| CC(=O)OCC1=C(C(=O)O)N2C(=O)C(NC(=O)CSC(=NC(C)C)NC(C)C)C2SC1 (stereo not given) [Cefathiamidine] | -0.47 |
| COC(=O)C1=C(C)NC(C)=C(C(=O)OCCN2CCN(C(c3ccccc3)c3ccccc3)CC2)C1c1cccc([N+](=O)[O-])c1 (stereo not given) [Manidipine 2HCl] | -0.77 |
| CCc1nn(CCCN2CCN(c3cccc(Cl)c3)CC2)c(=O)n1CCOc1ccccc1 [Nefazodone hydrochloride] | 0.49 |
| CCN(CC)C(=O)C1(c2ccccc2)CC1CN (stereo not given) [Milnacipran HCl] | 0.01 |

| SMILES | z-score of subpopulation abundance |
| --- | --- |
| Clc1ccc(CCC(Cn2ccnc2)Sc2c(Cl)cccc2Cl)cc1 (stereo not given) [Butoconazole nitrate] | 1.13 |
| CN(C)CCCN1c2ccccc2Sc2ccc(Cl)cc21 [Chlorpromazine HCl] | -0.32 |
| CC1(C)S[C@@H]2[C@H](NC(=O)COc3ccccc3)C(=O)N2[C@H]1C(=O)O [Penicillin V potassium salt] | -0.1 |
| CCc1cc(C(N)=S)ccn1 [Ethionamide] | 0.05 |
| CC1=Nc2ccc(Cl)cc2S(=O)(=O)N1 [Diazoxide] | -0.67 |
| COc1ccnc(C[S+]([O-])c2nc3cc(OC(F)F)ccc3[nH]2)c1OC (stereo not given) [Pantoprazole] | 0.17 |
| Oc1cccc(O)c1 [Resorcinol] | -1.33 |
| NC12CC3CC(CC(C3)C1)C2 [Amantadine HCl] | -0.18 |
| Cc1cc(/C=C/c2ccc3cc(N(C)C)ccc3[n+]2C)c(C)n1-c1ccccc1 [pyrvinium] | 0.05 |
| COC(=O)Nc1nc2cc(Sc3ccccc3)ccc2[nH]1 [Fenbendazole] | -0.67 |
| C#C[C@]1(O)CC[C@H]2[C@@H]3CCC4=Cc5oncc5C[C@]4(C)[C@H]3CC[C@@]21C [Danazol] | 0.13 |
| O=[N+]([O-])c1ccc(O)c2ncccc12 [Nitroxoline] | 12.2 |
| OC(CCN1CCCCC1)(c1ccccc1)C1CCCCC1 (stereo not given) [Trihexyphenidyl hydrochloride] | 1.04 |
| C[C@H]1O[C@@H](O[C@H]2[C@@H](O)C[C@H](O[C@H]3[C@@H](O)C[C@H](O[C@H]4CC[C@@]5(C)[C@H](CC[C@@H]6[C@@H]5C[C@@H](O)[C@]5(C)[C@@H](C7=CC(=O)OC7)CC[C@]65O)C4)O[C@@H]3C)O[C@@H]2C)C[C@H](O)[C@@H]1O [Digoxin] | -0.6 |
| COc1cc(N)c(Cl)cc1C(=O)NC1CCN(CCCOc2ccc(F)cc2)CC1OC (stereo not given) [Cisapride] | -0.54 |
| COc1cc2c(cc1OC)[C@@H]1Cc3ccc(OC)c(OC)c3CN1CC2 [Rotundine] | 0.16 |
| CC1(C)S[C@@H]2[C@H](NC(=O)[C@H](NC(=O)N3CCNC3=O)c3ccccc3)C(=O)N2[C@H]1C(=O)O [Azlocillin sodium salt] | -0.34 |
| C[C@]12CC[C@@H]3c4ccc(OC(=O)c5ccccc5)cc4CC[C@H]3[C@@H]1CC[C@@H]2O [Estradiol Benzoate] | -0.68 |
| Cc1nc(=O)c2cc(CN(C)c3ccc(C(=O)N[C@@H](CCC(=O)O)C(=O)O)s3)ccc2[nH]1 [Raltitrexed] | -1.62 |
| COc1ccc(CNc2nc(N3CCC[C@H]3CO)ncc2C(=O)NCc2ncccn2)cc1Cl [Avanafil] | -0.03 |

— the supplement of paper PMC8975748
